This passage reports growth results from PubChem BioAssay (NCI).

Structures are written as SMILES. This is part of a sample that, as a whole, favours compounds with a hit. Of some 83,000 tested, about 20% had one in any assay.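 Plates (96-well) were seeded with cells, treated with compound at one concentration, and incubated for 48 hours before percent growth was determined.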 A number with no mark means an inactive call. Calls of active or inactive are those of the source.

This experiment concerns PC-3 prostate. The experiment can be described thus: NCI-60 one-dose screen, 48 h (100 = growth as untreated, 0 = no growth, -100 = all killed). The settings on record: 10 µM unless noted. Here is the method: Growth inhibition of the PC-3 human tumor cell line is measured as a screen for anti-cancer activity. Cells are grown in 96 well plates and exposed to the test compound for 48 hours. Compounds are tested at a single concentration, which is 10^-5 M for most compounds. The reported endpoint is percent growth (GI% or GIPRCNT), where numbers from 0 - 100% represent growth inhibition, and numbers from -100% - 0 represent cell death. For example, a value of 40 represents 60% growth inhibition. A value of 0 means no net growth occurred over the course of the experiment. A value of -40 indicates 40% of cells at the beginning of the experiment died by the end of the experiment. A value of -100 means all cells are dead at the end of the experiment.
NCI-60 Human Tumor Cell Lines Screen was performed using the standard one-dose NCI protocol, which is described in more detail at https://dtp.cancer.gov/discovery_development/nci-60/default.htm.
Compounds with GIPRCNT values below 10 were considered active. Activity score was based on GIPRCNT using the following formula: […]
Score is 0 for GIPRCNT values of 100 or above, 50 for GIPRCNT values of 0, and 100 for GIPRCNT values of -100.
For the molecule `COc1ccc(-n2nc(C(=O)NCC(=O)O)nc2-c2ccccc2)cc1`, the growth was 103%. With `CSc1cccc(NC(=O)Nc2nc3c(C)cccc3s2)c1` the figure was 95.7%. On to `CC(C)C1=C[C@@]23CC[C@H]4[C@](C)(COCCC#N)CCC[C@]4(C)[C@H]2C[C@@H]1[C@@H]1[C@H]3[C@@H](OCCC#N)CC[C@@H]1OCCC#N`, for which the growth was 9.6% (active). Turning to `COc1ccc2nc(-c3ccc(OC)c(OC)c3)cc(-c3nnc(SCC(=O)Nc4ccc(C(C)=O)cc4)o3)c2c1`, the growth is 95%. For the molecule `Cc1nc2sc(C(=O)Nc3ccccc3Cl)c(N)c2cc1C(C)O` (stereo not given), the growth is 83.5%.

`N#Cc1nc(-c2ccccc2)oc1S(=O)(=O)NCC(c1ccc(Cl)cc1)N1CCCCC1` (stereo not given): the growth is 78.9%.

Regarding `COc1ccc2nc3c(n2c1)C(=O)C(=O)c1ccccc1-3`, the growth is 22.3%.

For the molecule `O=C(NC[C@H](O)CN1CCc2ccccc2C1)c1cc(NC2COC2)ncn1`, the growth was 107%.

Consider `O=C(C[n+]1cccc2cc(Cl)ccc21)c1ccc2c(c1)CCCC2`, for which the growth is 16.1%. Regarding `COC(=O)c1oc2c(C(=O)/C=C/c3ccc(OC)cc3)c(OCCCN3CCCCC3)ccc2c1C`, the growth is -2.46% (active). The same measure for `Cc1ccc(C(=O)O)o1`: 90.2%. In the case of `c1ccc2nc(N3CCOCC3)c(N3CCCCC3)nc2c1`, the growth is 90.8%. The same measure for `OCCNc1nc(NCCO)nc(Nc2ccc(C3=NN(c4cc(Cl)cc(Cl)c4)C(c4ccccc4)C3)cc2)n1` (stereo not given): 24.5%; for `Cc1ccc(-c2nc(C#N)c(S(=O)(=O)N(C)CCO)o2)cc1`: 99.8%. The same measure for `CC(=O)Oc1c2c(nc3c1c1ccccc1n3Cc1ccccc1)-c1ccccc1C2`: 71.8%; for `COc1ccc(/C=C/C(=O)C(CC2CCC2)C(=O)/C=C/c2ccc(OC)c(OC)c2)cc1OC`: -8.3% (active); for `CC(=O)[C@@H]1CC[C@]2(C(=O)O)CC[C@]3(C)[C@H](CC[C@@H]4[C@@]5(C)Cc6c([nH]c7ccccc67)C(C)(C)[C@@H]5CC[C@]43C)[C@@H]12`: 40.7%. As for `Clc1ccc2c(NCCCNC3CCCCC3)ccnc2c1`, the growth is 87.3%. For `O=C(O)C(C(=O)O)c1cccc2ccccc12`, the growth was 100%.

`COc1cc(NC(=O)c2cc(O)c(C/C=C(\C)CCC=C(C)C)c(O)c2)cc2c1O[C@]1(C)CC[C@@H](O)C(C)(C)[C@H]1C2`: the growth was 13.1%. As for `CC[C@]12C=CCN3CC[C@@]4(c5ccc(OC)cc5N(C)[C@H]4[C@@](O)(C(=O)OC)[C@@H]1OC(=O)CCC(=O)O[C@H]1CC[C@H]4[C@@H]5CC[C@H]6CC(=O)CC[C@]6(C)[C@H]5CC[C@]14C)[C@@H]32`, the growth was 12.3%. `COc1cc(NCC(=O)Nc2cc(Nc3cccc(C(F)(F)F)c3)ncn2)c(Cl)c(OC)c1Cl`: the growth was 82.2%. Consider `COc1cccc(NC(=O)Nc2ccc(Oc3ncnc4[nH]c(C)c(C)c34)cc2)c1`, for which the growth was 80.8%. Turning to `CCN(CC)CC#CCOC(=O)[C@]1(C)CCC[C@]2(C)[C@H]3C[C@H]4C(C(C)C)=C[C@]3(CC[C@H]21)[C@@H]1C(=O)CCC(=O)[C@@H]14`, the growth was 25%.

On to `O=C1NN(c2ccccc2)C(c2ccc(Cl)cc2)N2CCC[C@H]12` (stereo not given in full), for which the growth was 99.6%. The same measure for `CC[C@H](Nc1ncnc2nc[nH]c12)c1nc2cccc(CC(=O)c3ccc(C(=O)NO)cc3)c2c(=O)n1-c1ccccc1`: 73.6%; for `C[C@@H]1C(=O)[C@@H]2C[C@@H](O)[C@@H](O)C[C@]2(C)[C@H]2CC[C@@]3(C)C(=C12)CC[C@@H]3[C@@](C)(O)[C@H](O)CCC(C)(C)O`: 96.4%; for `C=C1C(=O)O[C@H]2[C@H]1CC/C(COC(=O)N1CCC[C@H]1C(=O)Nc1ccc(OC)c(C(N)=O)c1O)=C\CC[C@@]1(C)O[C@@H]21`: 74.4%. The same measure for `Nc1cccc(C(=O)Nc2ccc3c(O)c(N=Nc4ccc(N=Nc5ccc(S(=O)(=O)O)cc5)cc4)c(S(=O)(=O)O)cc3c2)c1`: 91.9%; for `[2H]c1nc(Nc2ncc3cc(C(=O)N(C)C)n(C4CCCC4)c3n2)c([2H])c([2H])c1N1C([2H])([2H])C([2H])([2H])NC([2H])([2H])C1([2H])[2H]`: 54.6%; for `COc1ccccc1N1CCN(CCCOc2ccc(C(=O)/C=C3/C(=O)Nc4ccccc43)cc2)CC1`: 40.9%. Take `O=C(CSC(=S)N1CCCCC1)Nc1ccccc1`: the growth is 92.6%.

For `O=C(Nc1ccc(S(=O)(=O)NC2CCCCCC2)cc1)C(c1ccccc1)S(=O)(=O)c1ccc(F)cc1` (stereo not given), the growth was 7.69% (active).

Regarding `O=C1NN(c2ccccc2)C(c2ccc3c(c2)OCO3)N2CCC[C@@H]12` (stereo not given in full), the growth is 90.7%. `COc1c(O)cc2oc3cc(O[C@@H]4OC(C)[C@@H](O)[C@H](O)C4O)c(CC=C(C)C)c(O)c3c(=O)c2c1CC=C(C)C` (stereo not given in full): the growth is 74.9%.

For the molecule `Cc1nc2sc(C(=O)Nc3cccc4ccccc34)c(N)c2cc1C(C)O` (stereo not given), the growth was 30.7%. Regarding `CCCCn1c2cc(OCc3cn(-c4ccc(Cl)cc4)nn3)ccc2c2ccnc(C)c21`, the growth was 44.7%.

In the case of `COc1ccc2nc(-c3ccc(Cl)cc3)cc(-c3nnc(SCC(=O)Nc4ccc(/C(C)=N\O)cc4)o3)c2c1`, the growth is 13.7%.

With `COc1ccc(C(=O)c2cc(OC)c(OC)c(OC)c2)cc1OC(=O)C(Cl)(Cl)Cl`, the growth was 10.2%. Regarding `C=C1C(=O)O[C@H]2[C@H]1CC/C(C=Nc1c(N)cc(F)cc1Br)=C\CC[C@@]1(C)O[C@@H]21`, the growth is 58.3%.
